Only some compounds are listed: those with a hit (about 19% of all), similar ones and a draw of the others.
IL-1B inflam inh – inhibitors of inflammasome signaling (IL-1 beta secretion); THP-1 LPS/ATP IL-1B secretion, AlphaLISA, 16 h; active compounds read low; activity change, % at 57.5 µM; 360,000 tested, 4.7% active; in the data active = activity change below about -50%; inconclusive = mostly about -30% to -49%
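Secreted IL-1B measured by AlphaLISA bead assay after 16 h compound exposure of THP-1 cells; compounds (final up to 57.5 uM) added 1 h before LPS (250 ng/mL) and ATP (1.25 mM) stimulation; lower signal means less secretion.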
HT1080 IDH1KD tx – HT-1080 IDH1 knockdown cell toxicity (counter line) | HT-1080 IDH1 knockdown viability, ATP luminescence, 48 h | Potency, µM (titrated, usually from 46.1 µM), for the others: top-dose activity, negative = toxicity, hits mostly cytotoxic | 360,000 tested, 2% active | AID 686971;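 also: potency is read from the fitted curve at half-maximal effect; 0% = DMSO wells and -100% = cell-free medium wells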
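In this qHTS, HT-1080 cells depleted of IDH1 are exposed for 48 h at 37 °C to compound titrations. Toxicity is scored from CellTiter-Glo luminescence, with DMSO as full viability and medium alone as none.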
TDP1 cell CPT – DT40-hTDP1 cell growth loss with CPT; Potency, µM (doses to about 46.2 µM), for the others: top-dose activity change, negative = growth inhibition, hits mostly inhibitors; chicken DT40 Tdp1-/-;hTDP1 cells + 20 nM CPT, ATP luminescence, 48 h; AID 686979; 420,000 tested, 12% active; also: potency is read from the fitted curve at half-maximal effect; nearly all actives have a fitted effect of over 55% in size
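Chicken DT40 Tdp1-/- cells complemented with human TDP1, 400 cells/well, exposed to compounds plus 20 nM camptothecin for at least 48 h at 37 C; viability read as ATP content by CellTiter-Glo luminescence.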
TDP1 cell noCPT – qHTS for Inhibitors of human tyrosyl-DNA phosphodiesterase 1 (TDP1): qHTS in cells in absence of CPT; DT40 Tdp1-/- hTDP1 cells, no CPT, ATP luminescence, 48 h; Potency, µM (highest dose often 46.2 µM), for inactives: at the top dose activity change, negative = growth inhibition, usual class: inhibitors; 420,000 tested, 15% active; AID 686978, 2013; also: potency is read from the fitted curve at half-maximal effect; nearly all actives have a fitted effect of over 55% in size
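Camptothecin absent (DMSO only). Human TDP1-complemented DT40 knockout cells, 400 cells/well, 37 °C for minimum 48 hr; ATP measured via CellTiter-Glo, 30 min dark incubation, luminescence.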
HT1080-NT tox – kills 2HG-producing HT-1080-NT fibrosarcoma cells. HT-1080-NT fibrosarcoma viability, CellTiter-Glo ATP luminescence, 48 h. Potency, µM (highest dose often 46.1 µM), for inactives: at the top dose activity, negative = less viability, hits mostly cytotoxic. 360,000 tested, 1.6% active;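 also: NT is the 2HG producing partner of a matched IDH1 knockdown line; potency is read from the fitted curve at half-maximal effect; 0% = DMSO-treated cells and -100% = media-only wells without cells; nearly all actives have a fitted effect of over 55% in size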
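Toxicity toward the 2HG-producing NT line was scored as %Activity, normalised to DMSO and no-cell wells, from CellTiter-Glo luminescence after 48 hours' treatment.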
* marks the source's active call; other numbers are inactive results. Unless noted, calls follow the shape of the dose curve; as a rule, active = well fitted curve in the direction sought with a large enough effect; inconclusive = small, poorly fitted or top-dose-only effect, or another doubt; inactive = no such curve, though single readings can be large; an effect the other way counts as inactive or inconclusive. Unless noted, % is scaled to controls: 0 for no effect and ±100 for the full control effect.

`O=C1CN(C(=O)CSc2nc3ccccc3n2CCc2ccccc2)c2ccccc2N1` gave IL-1B inflam inh -30, HT1080 IDH1KD tx 11%, TDP1 cell CPT inconclusive, TDP1 cell noCPT 23µM* and HT1080-NT tox 11%.
For COc1ccccc1NC(=S)N/N=C/c1cccc(C)c1 the results were IL-1B inflam inh 10, HT1080 IDH1KD tx 3%, TDP1 cell CPT inconclusive, TDP1 cell noCPT inconclusive and HT1080-NT tox 0%.
COc1ccc(NC(=O)N(C)[C@H]2C[C@H]3c4[nH]c5ccccc5c4CCN3C[C@H]2[C@H](C)O)cc1 was read as IL-1B inflam inh -25, HT1080 IDH1KD tx inconclusive, TDP1 cell CPT inconclusive, TDP1 cell noCPT inconclusive and HT1080-NT tox inconclusive.
`Brc1ccc(-c2ccc(/C=N/Nc3nc(N4CCOCC4)nc(N4CCOCC4)n3)o2)cc1` gave IL-1B inflam inh inconclusive, HT1080 IDH1KD tx -2%, TDP1 cell CPT inconclusive, TDP1 cell noCPT 10µM* and HT1080-NT tox 6%.
For O=C(NCC(=O)N1CCN(C(=O)c2ccccc2)CC1)c1ccc(Cl)cc1Cl the results were IL-1B inflam inh 0, HT1080 IDH1KD tx -2%, TDP1 cell CPT -2%, TDP1 cell noCPT -5% and HT1080-NT tox 5%.
For O=C(CSc1ccc(F)cc1)Nc1ccccc1Br the results were IL-1B inflam inh 9, HT1080 IDH1KD tx 16%, TDP1 cell CPT 3%, TDP1 cell noCPT 0% and HT1080-NT tox inconclusive.
`c1ccc(-c2ccc3c(c2)NCCN3)cc1` gave IL-1B inflam inh -75*, HT1080 IDH1KD tx -19%, TDP1 cell CPT inconclusive, TDP1 cell noCPT inconclusive and HT1080-NT tox -4%.
For CCC(=O)/C=C1\Sc2ccc(OC)cc2N1CC the results were IL-1B inflam inh -6, HT1080 IDH1KD tx -10%, TDP1 cell CPT inconclusive, TDP1 cell noCPT 16µM* and HT1080-NT tox -23%.
`CC(C)(C)OC(=O)NCCCCCNC(=O)c1nc[nH]c1C(=O)N1CCN(C(=O)OC(C)(C)C)CC1` gave IL-1B inflam inh 5, HT1080 IDH1KD tx 5%, TDP1 cell CPT inconclusive, TDP1 cell noCPT 16µM* and HT1080-NT tox -2%.
Screening O=C(CSc1nncs1)NCCCc1ccccc1 returned IL-1B inflam inh -3, HT1080 IDH1KD tx -7%, TDP1 cell CPT 1%, TDP1 cell noCPT -18% and HT1080-NT tox -12%.
`COc1cc2nc(=S)n(CCCN3CCOCC3)c(N)c2cc1OC` gave IL-1B inflam inh -7, HT1080 IDH1KD tx 2%, TDP1 cell CPT -7%, TDP1 cell noCPT -18% and HT1080-NT tox 5%.
`O=C(C1CCN(c2nnc(N3CCCC3=O)s2)CC1)N1CCN(c2cccc(C(F)(F)F)c2)CC1` gave IL-1B inflam inh 36, HT1080 IDH1KD tx -11%, TDP1 cell CPT 8.2µM*, TDP1 cell noCPT 1.8µM* and HT1080-NT tox -11%.
CN1CCCC(CC2c3ccccc3Sc3ccccc32)C1 (stereo unspecified) was read as IL-1B inflam inh -58*, HT1080 IDH1KD tx 18µM*, TDP1 cell CPT inconclusive, TDP1 cell noCPT 8.1µM* and HT1080-NT tox 21µM*.
COc1cc(/C=N/NC(=S)Nc2cccc(Cl)c2C)ccc1OCC(=O)N1CC(C)OC(C)C1 (stereo unspecified) was read as IL-1B inflam inh -26, HT1080 IDH1KD tx -16%, TDP1 cell CPT 15µM*, TDP1 cell noCPT 15µM* and HT1080-NT tox -1%.
`Cc1cc(/C=C2\C(=N)N3N=C(C(C)C)SC3=NC2=O)c(C)n1-c1ccccc1` gave IL-1B inflam inh 23, HT1080 IDH1KD tx -7%, TDP1 cell CPT -18%, TDP1 cell noCPT 36% and HT1080-NT tox 1%.
O=C1C2C3C=CC(C4CC34)C2C(=O)N1/N=C/c1ccc(-c2ccc(F)cc2[N+](=O)[O-])o1 (stereo unspecified) was read as IL-1B inflam inh inconclusive, HT1080 IDH1KD tx -10%, TDP1 cell CPT inconclusive, TDP1 cell noCPT 23µM* and HT1080-NT tox -17%.
Screening CC(=O)Nc1ccc2nc(SCC(=O)Nc3ccc(N4CCOCC4)c(Cl)c3)sc2c1 returned IL-1B inflam inh 0, HT1080 IDH1KD tx -13%, TDP1 cell CPT inconclusive, TDP1 cell noCPT inconclusive and HT1080-NT tox 0%.
COC(=O)c1ccc(N2NC(=O)/C(=C/c3cc(OC)c(OC)c(OC)c3)C2=O)cc1 was read as IL-1B inflam inh 9, HT1080 IDH1KD tx -8%, TDP1 cell CPT -14%, TDP1 cell noCPT 2% and HT1080-NT tox 4%.
For c1ccc(-c2ncc(CSc3nncn3-c3ccccc3)s2)cc1 the results were IL-1B inflam inh 0, HT1080 IDH1KD tx -1%, TDP1 cell CPT inconclusive, TDP1 cell noCPT 18µM* and HT1080-NT tox 2%.
COc1ccc(CNC(=O)C2Cc3cc(S(=O)(=O)N4CCCC4)ccc3N2C(C)=O)c(OC)c1 (stereo unspecified) was read as IL-1B inflam inh -10, HT1080 IDH1KD tx 1%, TDP1 cell CPT -20%, TDP1 cell noCPT 1% and HT1080-NT tox -2%.
Screening COC(=O)C1=C(O)/C(=C\c2cc(C)n(-c3ccccc3F)c2C)N=C1C returned IL-1B inflam inh 29, HT1080 IDH1KD tx 11%, TDP1 cell CPT -19%, TDP1 cell noCPT -23% and HT1080-NT tox 1%.
Cc1c(Br)c([N+](=O)[O-])nn1CCCC(=O)Nc1sc2c(c1C#N)CCC2 was read as IL-1B inflam inh -11, HT1080 IDH1KD tx -7%, TDP1 cell CPT 15µM*, TDP1 cell noCPT 16µM* and HT1080-NT tox -15%.
CCc1nn(CCCC(=O)NCc2ccc(OC(C)C)cc2)c(=O)c2cc3occc3n12 was read as IL-1B inflam inh -9, HT1080 IDH1KD tx 10µM*, TDP1 cell CPT inconclusive, TDP1 cell noCPT 12µM* and HT1080-NT tox 12µM*.
For COc1cc(CNCCCSc2nnnn2C)cc(Br)c1OC the results were TDP1 cell CPT -6% and TDP1 cell noCPT -19%.
O=C(NCC1CCCO1)C1CC(=O)N(C2CCCC2)C1 (stereo unspecified) was read as IL-1B inflam inh 2, HT1080 IDH1KD tx 8%, TDP1 cell CPT 4%, TDP1 cell noCPT 4% and HT1080-NT tox 8%.
`COc1ccc(Cn2c(C)nc3c(c(=O)c4ccccc4n3C)c2=O)cc1` gave IL-1B inflam inh -11, HT1080 IDH1KD tx -10%, TDP1 cell CPT -19%, TDP1 cell noCPT inconclusive and HT1080-NT tox -1%.
For COc1cc(OC)cc(C(=O)NCC(=O)NCCN2C(=O)S/C(=C\c3ccc4c(c3)OCO4)C2=O)c1 the results were IL-1B inflam inh -54*, HT1080 IDH1KD tx -2%, TDP1 cell CPT inconclusive, TDP1 cell noCPT 18µM* and HT1080-NT tox 0%.
For CCCCCC(=O)Nc1cc(S(=O)(=O)N2CCOCC2)ccc1N1CCCCC1 the results were IL-1B inflam inh -21, HT1080 IDH1KD tx 1%, TDP1 cell CPT inconclusive, TDP1 cell noCPT 21µM* and HT1080-NT tox -9%.
